Source: PubChem BioAssay
D2 PAM-1 – Beta-Arrestin HTS for Positive Allosteric Modulators of the Human D2 Dopamine Receptor: Potentiators. potentiation, % (no concentration beside the values). DiscoveRx D2 beta-arrestin cells, luminescence, 90 min; 100% = 57 uM dopamine signal. AID 624464, 2012. 360,000 compounds, 0.23% hits. D(2) dopamine receptor (Homo sapiens), P14416; in the data active = potentiation above about 50%; inconclusive = mostly about 30% to 49%
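PathHunter beta-arrestin assay in DiscoveRx D2 cells. Compounds were added with an EC20 of dopamine (50 nM final) for 90 min at 37 deg C. Luminescence was read 1 h after detection reagent, with 57 uM dopamine as the EC100 control.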
D2 PAM-2 – HTS Assay for Positive Allosteric Modulators of the Human D2 Dopamine Receptor: Primary Screen for Potentiators; D(2) dopamine receptor (Homo sapiens), P14416; HEK293 T-REx D2, calcium flux, EC20 dopamine potentiation; potentiation, % at 10 µM; 340,000 compounds, 0.34% hits; AID 485347, 2010;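 active = potentiation over 3 SD above the plate norm, cut at about 30% in these data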
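Using a no-wash calcium dye in inducible, force-coupled HEK293 Trex cells expressing D2, we tracked fluorescence each second for 180 s after compound, then for 180 s after EC20 dopamine to detect augmented signalling.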
D2 antagonist – HTS Assay for Allosteric Antagonists of the Human D2 Dopamine Receptor: Primary Screen for Antagonists | inhibition, % at 10 µM | 340,000 compounds, 2% hits | AID 485344, 2010 | D(2) dopamine receptor (Homo sapiens), P14416 | HEK293 TREx D2 cells, calcium flux, dopamine EC80; in the data active = inhibition above about 30%; inactive = below that, where a call was filed
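Calcium flux kinetic readout in an inducible HEK293 TREx D2 line plated overnight at 30 C. After 180 s compound exposure, an EC80 dopamine challenge follows with another 180 s kinetic read to detect antagonism.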
D2 ag-1 – Beta-Arrestin HTS for Positive Allosteric Modulators of the Human D2 Dopamine Receptor: Agonists. D(2) dopamine receptor (Homo sapiens), P14416. DiscoveRx PathHunter D2 beta-arrestin, luminescence, 90 min; 100% = 57 uM dopamine signal. activation, % (concentration not given with the values). 360,000 compounds, 0.084% hits. AID 624465, 2012; in the data active = activation above about 40%; inconclusive = between about 15% and that limit
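DiscoveRx PathHunter D2 beta-arrestin cells (2,100/well) attached overnight, then compound-stimulated 90 min at 37 C in HBSS/10 mM HEPES/0.1% Tween-20 buffer; beta-galactosidase complementation read by luminescence after 1 h at ambient temperature. Dopamine 57 uM final (EC100) as control.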
D2 ag-2 – HTS Assay for Allosteric Agonists of the Human D2 Dopamine Receptor: Primary Screen for Agonists; D(2) dopamine receptor (Homo sapiens), P14416; HEK293 T-REx D2 cells, calcium flux agonist mode; activation, % at 2 µM; 340,000 compounds, 0.53% hits; AID 485358, 2010;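 active = activation over 3 SD above normal in the single-dose calcium agonist read, cut at about 30% in these data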
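HEK293 Trex D2 cells, tetracycline-induced, o/n 30 C 5% CO2; no-wash Ca dye, RT 30–90 min; 10-cycle baseline, 23 nl cpd added, kinetic Ca read 180 s; agonist hits = positive Ca response.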
D3 arrestin ag – qHTS of D3 Dopamine Receptor Agonist: D3 Dopamine Receptor B-arrestin Agonist Confirmatory Assay; shares compounds with D2 ag-2; DiscoveRx D3 beta-arrestin cells, luminescence, 90 min; Potency, µM (series often up to 76.9 µM), hits mostly activators; 2,300 compounds, 4% hits; also: nearly all actives have a fitted effect of over 70% in size
Target sequence (P35462 whole entry, looked up): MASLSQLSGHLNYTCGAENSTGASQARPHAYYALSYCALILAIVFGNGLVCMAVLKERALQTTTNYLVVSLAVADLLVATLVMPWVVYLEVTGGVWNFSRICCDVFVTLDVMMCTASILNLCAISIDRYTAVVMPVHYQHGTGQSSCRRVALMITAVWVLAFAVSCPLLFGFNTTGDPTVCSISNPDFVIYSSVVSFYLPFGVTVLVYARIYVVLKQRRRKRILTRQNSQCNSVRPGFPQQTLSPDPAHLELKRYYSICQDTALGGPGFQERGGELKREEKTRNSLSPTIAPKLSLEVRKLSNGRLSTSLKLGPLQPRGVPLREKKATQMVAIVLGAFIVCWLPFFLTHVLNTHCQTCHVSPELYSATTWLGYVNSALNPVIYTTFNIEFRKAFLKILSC
D2 ag-3 – qHTS of D3 Dopamine Receptor Agonist: D2 Dopamine Receptor B-arrestin Agonist Counterscreen; shares compounds with D2 ag-2; DiscoveRx PathHunter D2 beta-arrestin, luminescence, 90 min; response scale: percent relative to full dopamine signal; Potency, µM (doses to about 76.9 µM), most hits filed as activators; 2,300 compounds, 5.9% hits; also: nearly all actives have a fitted effect of over 70% in size
Of the large screens only hits and unclear results are named; the others gave an inactive call (follow-up assays come after a bar, where shown); ! = repeats disagree. Shown are actives, neighbours in structure and some others; about 2.4% of the full set was active somewhere. Unless noted, calls follow the shape of the dose curve; as a rule, active = well fitted activation curve with a large enough effect; inconclusive = small, poorly fitted or top-dose-only effect; inactive = flat fitted curve, though single readings scatter.

O=C(NCCN1CCN(c2ccccc2F)CC1)c1ccc2nc3ccccc3c(=O)n2c1	D2 antagonist 57, D2 ag-2 67 | D3 arrestin ag inactive | D2 ag-3 inconclusive
COC(=O)c1ccccc1NC(=O)CSc1c2c(nc3ccc(Cl)cc13)CCCC2	none (no result: D2 PAM-1, D2 antagonist, D2 ag-1)
Oc1ccc(CCNc2c3ccccc3nc3ccccc23)cc1O	D2 antagonist 91, D2 ag-1 130, D2 ag-2 91 | D3 arrestin ag 11µM | D2 ag-3 5µM
COc1ccc(/C=C/C(=O)C2CC2)cc1COc1c(C)cccc1C	none (no result: D2 PAM-2)
CCN1CCN(CCC(=O)Nc2ccc3c(c2)OCO3)CC1	none
CCOc1cc2sc(N3CCC(C(=O)Nc4ccccc4Cl)CC3)nc2cc1Br	none (no result: D2 PAM-1, D2 antagonist, D2 ag-1)
O=C(Cc1cccc(NC(=O)C2CCN(C(=O)C3CC3)CC2)c1)Nc1cccc(C(=O)N2CCCC2)c1	none | D3 arrestin ag inactive | D2 ag-3 inactive
O=C(CCCN=C1NS(=O)(=O)c2ccccc21)OCc1cc([N+](=O)[O-])cc2c1OCOC2	none
O=C(CN1CCCC1)Nc1cc(C(F)(F)F)cc(C(F)(F)F)c1	D2 ag-2 51 | D3 arrestin ag inactive | D2 ag-3 inactive
COc1ccc(OCc2cc(C(=O)NC3Cc4ccccc4C3)no2)c(Cl)c1	none (no result: D2 antagonist, D2 ag-2) | D3 arrestin ag inactive | D2 ag-3 inactive
COc1ccccc1/C=C/CN1CCN(c2ccccc2)CC1	D2 antagonist 77, D2 ag-2 77 | D3 arrestin ag inactive | D2 ag-3 inconclusive
Fc1ccccc1N1CCN(CCCNc2ccc3nncn3n2)CC1	D2 antagonist 90.0, D2 ag-1 43.3, D2 ag-2 95.3 | D3 arrestin ag inconclusive | D2 ag-3 inconclusive
COC(=O)Cc1c(C)c2cc3c(c(C)c2oc1=O)OCN(CCc1ccc(F)cc1)C3	none (no result: D2 PAM-1, D2 antagonist, D2 ag-1)
CCc1ccc(OC(C)C(=O)N2CCC(c3nc4ccccc4s3)CC2)cc1 (stereo unspecified)	none (no result: D2 PAM-1, D2 antagonist, D2 ag-1)
Cc1cccc(N2CCN(Cc3nc(-c4cccc(Cl)c4)oc3C)CC2)n1	D2 ag-2 34 | D3 arrestin ag inactive | D2 ag-3 inactive
Cc1cc(C(=O)NNc2ccc(F)cc2F)no1	D2 ag-2 49 | D3 arrestin ag inactive | D2 ag-3 inactive
CCc1ccccc1NC(=O)c1ccc2nc(C(C)C)oc2c1	none (no result: D2 PAM-1, D2 antagonist, D2 ag-1)
COc1ccc(C2(NC(C)=O)CCN(C(=O)CCC(=O)O)CC2)cc1	D2 ag-2 51 | D3 arrestin ag inactive | D2 ag-3 inactive
O=C(c1ccc(OCC2CCCO2)cc1)N1CCN(S(=O)(=O)c2cccc(F)c2)CC1 (stereo unspecified)	none | D3 arrestin ag inactive | D2 ag-3 inactive
CC1CN(C(=O)c2ccccc2OCc2ccc(Cl)cc2Cl)CC(C)O1 (stereo unspecified)	none | D3 arrestin ag inactive | D2 ag-3 inactive
C/C(=N/O)c1c(O)c(C)c(-c2ccccc2)n(-c2ccccc2)c1=O	none
CCC1CCCCN1C(=O)Cn1c(=O)n(-c2ccccc2C(F)(F)F)c(=O)c2c(C)c(C(=O)N(C)C)sc21 (stereo unspecified)	none (no result: D2 PAM-1, D2 antagonist, D2 ag-1)
Cc1ccc(-c2nc(SCCOc3ccccc3C)n3[nH]c(=O)cc3n2)cc1	none (no result: D2 PAM-1, D2 antagonist, D2 ag-1)
COc1cccc(NC(=O)NNC(=O)CCc2ccc(O)c(O)c2)c1	D2 ag-1 inconclusive, D2 ag-2 52.5 | D3 arrestin ag 7.94µM | D2 ag-3 inactive
COC(=O)CN(C)C(=O)CC1C(=O)NCCN1CC(C)(C)C (stereo unspecified)	D2 ag-2 40.2 | D3 arrestin ag inactive | D2 ag-3 inactive
Nc1nc(CN2CCN(c3ccccn3)CC2)nc(Nc2ccc(F)cc2)n1	D2 antagonist 73, D2 ag-1 inconclusive, D2 ag-2 74 | D3 arrestin ag inactive | D2 ag-3 inconclusive
O=C1CC(N2CCN(Cc3ccc4c(c3)OCO4)CC2)C(=O)N1Cc1ccc(N2CCCC2=O)cc1 (stereo unspecified)	D2 ag-2 54 | D3 arrestin ag inactive | D2 ag-3 inactive
CCS(=O)(=O)N1CCC(C(=O)NCCCN2CCN(c3ccccc3F)CC2)CC1	D2 antagonist 86, D2 ag-1 inconclusive, D2 ag-2 69 | D3 arrestin ag inconclusive | D2 ag-3 inconclusive
CC1(C)C2([N+](=O)[O-])CN3CC1([N+](=O)[O-])CN(C2)C3c1ccc(O)c(O)c1 (stereo unspecified)	none | D3 arrestin ag inactive | D2 ag-3 inactive
Cc1ccc(C2C(C#N)=C(N)Oc3cc(N)ccc32)cc1 (stereo unspecified)	none
Cn1c(=O)cc(OCCCC(=O)NCCCN2CCN(Cc3ccccc3)CC2)c2ccccc21	none
COc1ccc(NC(=O)c2ccc(CN3CCN(c4ccccc4)CC3)cc2)cc1OC	D2 antagonist 70.8, D2 ag-1 inconclusive, D2 ag-2 59.5 | D3 arrestin ag inactive | D2 ag-3 inconclusive
Cc1ccccc1NC(=O)NCCCN1CCN(c2ccccc2)CC1	D2 antagonist 79, D2 ag-1 inconclusive, D2 ag-2 77 | D3 arrestin ag inconclusive | D2 ag-3 inconclusive
CCn1c2ccccc2c2cc(CN3CCN(C(=O)c4ccco4)CC3)ccc21	none | D3 arrestin ag inconclusive | D2 ag-3 inactive
COc1ccc(S(=O)(=O)N2CCCCCC2)cc1NC(=O)Cc1ccccc1	none
COc1ccccc1N1CCN(CCCNC(=O)Cn2ncc3c([nH]c4ccccc43)c2=O)CC1	D2 antagonist 90.3 | D3 arrestin ag inactive | D2 ag-3 inactive
CCOC(=O)c1c(C)c(-c2ccccc2)n(CC(=O)Nc2cc(OC)cc(OC)c2)c1C	none (no result: D2 PAM-1, D2 antagonist, D2 ag-1)
Cc1ccccc1[C@@H](NC(=O)OC(C)(C)C)C(=O)OC(C)(C)C	none | D3 arrestin ag inactive | D2 ag-3 inactive
O=C(CN1CCN(c2ccc(O)cc2)CC1)Nc1ccc2c(c1)OCCCO2	D2 ag-2 34.7 | D3 arrestin ag 39.8µM | D2 ag-3 35.5µM
Cc1cc(C)cc(NC(=O)Cn2c(C)cc(C)c(C#N)c2=O)c1	none (no result: D2 PAM-1, D2 antagonist, D2 ag-1)
CCN1CCN(c2ccc(S(=O)(=O)N3CCOCC3)cc2NC(=O)C(C)Oc2ccc(F)cc2)CC1 (stereo unspecified)	none | D3 arrestin ag inactive | D2 ag-3 inactive
